# According to the supplement of paper PMC8728848:
# The full list was thinned out, with the strongest signals kept by preference.
# B1: StcE (Escherichia coli), O82882.2 (protein)
# chain: ADNNSAIYFNTSQPINDLQGSLAAEVKFAQSQILPAHPKEGDSQPHLTSLRKSLLLVRPVKADDKTPVQVEARDDNNKILGTLTLYPPSSLPDTIYHLDGVPEGGIDFTPHNGTKKIINTVAEVNKLSDASGSSIHSHLTNNALVEIHTANGRWVRDIYLPQGPDLEGKMVRFVSSAGYSSTVFYGDRKVTLSVGNTLLFKYVNGQWFRSGELENNRITYAQHIWSAELPAHWIVPGLNLVIKQGNLSGRLNDIKIGAPGELLLHTIDIGMLTTPRDRFDFAKDKEAHREYFQTIPVSRMIVNNYAPLHLKEVMLPTGELLTDMDPGNGGWHSGTMRQRIGKELVSHGIDNANYGLNSTAGLGENSHPYVVAQLAAHNSRGNYANGIQVHGGSGGGGIVTLDSTLGNEFSHEVGHNYGLGHYVDGFKGSVHRSAENNNSTWGWDGDKKRFIPNFYPSQTNEKSCLNNQCQEPFDGHKFGFDAMAGGSPFSAANRFTMYTPNSSAIIQRFFENKAVFDSRSSTGFSKWNADTQEMEPYEHTIDRAEQITASVNELSESKMAELMAEYAVVKVHMWNGNWTRNIYIPTASADNRGSILTINHEAGYNSYLFINGDEKVVSQGYKKSFVSDGQFWKERDVVDTREARKPEQFGVPVTTLVGYYDPEGTLSSYIYPAMYGAYGFTYSDDSQNLSDNDCQLQVDTKEGQLRFRLANHRANNTVMNKFHINVPTESQPTQATLVCNNKILDTKSLTPAPEGLTYTVNGQALPAKENEGCIVSVNSGKRYCLPVGQRSGYSLPDWIVGQEVYVDSGAKAKVLLSDWDNLSYNRIGEFVGNVNPADMKKVKAWNGQYLDFSKPRSMRVVYK
# How the values were obtained:
# Assay in all cases: glycan array binding signal (z-score within array); higher = stronger binding
# Conditions in all cases: glycan notation: IUPAC condensed, linker removed
# [1] = target: Fuc(a1-2)Gal(b1-3)GalNAc(a1-3)[Fuc(a1-2)]Gal(b1-4)Glc
# Procedure, shortened: (§1)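 Arrays were curated from the Consortium for Functional Glycomics database, 3228 in total, and kept only where the protein sequence was available. Binding is expressed as a within-array Z-score. This score was averaged across arrays of the same protein sequence at different concentrations or buffers and across linkers, and negative values can be read as non-binding.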
# [2] = target: Fuc(a1-2)Gal(b1-3)GlcNAc(b1-3)Gal(b1-4)Glc
# Procedure, shortened: as §1
# [3] = target: Fuc(a1-2)Gal(b1-3)[Fuc(a1-4)]GlcNAc(b1-3)[Fuc(a1-3)[Gal(b1-4)]GlcNAc(b1-6)]Gal(b1-4)Glc
# Procedure, shortened: as §1
# [4] = target: Fuc(a1-2)Gal(b1-4)GlcNAc(b1-2)Man
# Procedure, shortened: as §1
# [5] = target: Fuc(a1-2)Gal(b1-4)GlcNAc(b1-2)Man(a1-3)[Fuc(a1-2)Gal(b1-4)GlcNAc(b1-2)Man(a1-6)]Man(b1-4)GlcNAc(b1-4)[Fuc(a1-6)]GlcNAc
# Procedure, shortened: as §1
# [6] = target: Fuc(a1-2)Gal(b1-4)GlcNAc(b1-3)[Fuc(a1-2)Gal(b1-4)GlcNAc(b1-6)]GalNAc
# Procedure, shortened: as §1
# [7] = target: Fuc(a1-2)Gal(b1-4)[Fuc(a1-3)]GlcNAc(b1-3)Gal(b1-4)[Fuc(a1-3)]GlcNAc
# Procedure, shortened: as §1
# [8] = target: Fuc(a1-2)Gal6S(b1-3)GlcNAc6S
# Procedure, shortened: as §1
# [9] = target: Fuc(a1-2)[GalNAc(a1-3)]Gal(b1-3)GlcNAc(b1-2)Man(a1-3)[Fuc(a1-2)[GalNAc(a1-3)]Gal(b1-3)GlcNAc(b1-2)Man(a1-6)]Man(b1-4)GlcNAc(b1-4)[Fuc(a1-6)]GlcNAc
# Procedure, shortened: as §1
# [10] = target: Fuc(a1-2)[GalNAc(a1-3)]Gal(b1-3)GlcNAc(b1-3)GalNAc
# Procedure, shortened: as §1
# [11] = target: Fuc(a1-2)[GalNAc(a1-3)]Gal(b1-4)GlcNAc(b1-2)Man(a1-3)[Fuc(a1-2)[GalNAc(a1-3)]Gal(b1-4)GlcNAc(b1-2)Man(a1-6)]Man(b1-4)GlcNAc(b1-4)[Fuc(a1-6)]GlcNAc
# Procedure, shortened: as §1
# [12] = target: Fuc(a1-3)[Gal(b1-4)]GlcNAc(b1-2)Man(a1-3)[Fuc(a1-3)[Gal(b1-4)]GlcNAc(b1-2)Man(a1-6)]Man(b1-4)GlcNAc(b1-4)[Fuc(a1-6)]GlcNAc
# Procedure, shortened: as §1
# [13] = target: Fuc(a1-3)[GalNAc3S(b1-4)]GlcNAc
# Procedure, shortened: as §1
# [14] = target: Gal(a1-3)Gal(b1-3)[Fuc(a1-4)]GlcNAc(b1-2)Man(a1-3)[Gal(a1-3)Gal(b1-3)[Fuc(a1-4)]GlcNAc(b1-2)Man(a1-6)]Man(b1-4)GlcNAc(b1-4)GlcNAc
# Procedure, shortened: as §1
# [15] = target: Gal(a1-3)Gal(b1-4)Glc
# Procedure, shortened: as §1
# [16] = target: Gal(a1-3)Gal(b1-4)[Fuc(a1-3)]GlcNAc
# Procedure, shortened: as §1
# [17] = target: Gal(a1-4)Gal(b1-4)GlcNAc
# Procedure, shortened: as §1
# [18] = target: Gal(b1-2)Gal
# Procedure, shortened: as §1
# [19] = target: Gal(b1-3)GalNAc(a1-3)[Fuc(a1-2)]Gal(b1-4)GlcNAc
# Procedure, shortened: as §1
# [20] = target: Gal(b1-3)GlcNAc(a1-3)Gal(b1-4)GlcNAc
# Procedure, shortened: as §1
# [21] = target: Gal(b1-3)GlcNAc(b1-3)Gal(b1-3)GlcNAc
# Procedure, shortened: as §1
# [22] = target: Gal(b1-3)[Fuc(a1-4)]GlcNAc(b1-2)Man(a1-3)[Gal(b1-3)[Fuc(a1-4)]GlcNAc(b1-2)Man(a1-6)]Man(b1-4)GlcNAc(b1-4)[Fuc(a1-6)]GlcNAc
# Procedure, shortened: as §1
# [23] = target: Gal(b1-4)GlcNAc(b1-2)Man
# Procedure, shortened: as §1
# [24] = target: Gal3S6S(b1-4)GlcNAc
# Procedure, shortened: as §1
# [25] = target: Gal6S(b1-4)Glc
# Procedure, shortened: as §1
# [26] = target: GlcNAc(a1-4)Gal(b1-4)GlcNAc(b1-3)Gal(b1-4)[Fuc(a1-3)]GlcNAc(b1-3)Gal(b1-4)[Fuc(a1-3)]GlcNAc
# Procedure, shortened: as §1
# [27] = target: GlcNAc(b1-2)Man(a1-3)[GlcNAc(b1-4)][GlcNAc(b1-2)Man(a1-6)]Man(b1-4)GlcNAc(b1-4)GlcNAc
# Procedure, shortened: as §1
# [28] = target: GlcNAc(b1-3)Gal
# Procedure, shortened: as §1
# [29] = target: Kdn(a2-3)Gal(b1-4)[Fuc(a1-3)]GlcNAc
# Procedure, shortened: as §1
# [30] = target: Man(a1-2)Man(a1-2)Man(a1-3)Man
# Procedure, shortened: as §1
# [31] = target: Man(a1-2)Man(a1-6)[Man(a1-3)]Man(a1-6)[Man(a1-2)Man(a1-2)Man(a1-3)]Man
# Procedure, shortened: as §1
# [32] = target: Man(a1-3)[Man(a1-6)]Man(a1-6)[Man(a1-3)]Man(b1-4)GlcNAc(b1-4)GlcNAc
# Procedure, shortened: as §1
# [33] = target: Man(a1-3)[Man(a1-6)]Man(b1-4)GlcNAc(b1-4)[Fuc(a1-6)]GlcNAc
# Procedure, shortened: as §1
# [34] = target: Neu5Ac(a2-3)Gal(b1-3)GlcNAc(b1-2)Man(a1-3)[GlcNAc(b1-4)][Neu5Ac(a2-3)Gal(b1-3)GlcNAc(b1-2)Man(a1-6)]Man(b1-4)GlcNAc(b1-4)GlcNAc
# Procedure, shortened: as §1
# [35] = target: Neu5Ac(a2-3)Gal(b1-3)[Fuc(a1-4)]GlcNAc(b1-3)Gal(b1-3)[Fuc(a1-4)]GlcNAc
# Procedure, shortened: as §1
# [36] = target: Neu5Ac(a2-3)Gal(b1-3)[Neu5Ac(a2-6)]GalNAc
# Procedure, shortened: as §1
# [37] = target: Neu5Ac(a2-3)Gal(b1-4)GlcNAc(b1-3)Gal(b1-4)[Fuc(a1-3)]GlcNAc
# Procedure, shortened: as §1
# [38] = target: Neu5Ac(a2-3)Gal(b1-4)[Fuc(a1-3)]GlcNAc6S
# Procedure, shortened: as §1
# [39] = target: Neu5Ac(a2-6)Gal(b1-4)GlcNAc(b1-3)GalNAc
# Procedure, shortened: as §1
# [40] = target: Neu5Ac(a2-6)GlcNAc(b1-4)GlcNAc
# Procedure, shortened: as §1
# [41] = target: Neu5Gc(a2-3)Gal(b1-4)GlcNAc
# Procedure, shortened: as §1
binder,measurement,setting,value
B1,glycan array binding signal (z-score),[1],-0.142
same,glycan array binding signal (z-score),[2],-0.144
same,glycan array binding signal (z-score),[3],-0.147
same,glycan array binding signal (z-score),[4],-0.132
same,glycan array binding signal (z-score),[5],1.14
same,glycan array binding signal (z-score),[6],2.85
same,glycan array binding signal (z-score),[7],-0.122
same,glycan array binding signal (z-score),[8],5.23
same,glycan array binding signal (z-score),[9],0.015
same,glycan array binding signal (z-score),[10],-0.096
same,glycan array binding signal (z-score),[11],-0.164
same,glycan array binding signal (z-score),[12],-0.117
same,glycan array binding signal (z-score),[13],-0.164
same,glycan array binding signal (z-score),[14],4.13
same,glycan array binding signal (z-score),[15],-0.25
same,glycan array binding signal (z-score),[16],0.116
same,glycan array binding signal (z-score),[17],-0.215
same,glycan array binding signal (z-score),[18],0.601
same,glycan array binding signal (z-score),[19],-0.17
same,glycan array binding signal (z-score),[20],-0.109
same,glycan array binding signal (z-score),[21],-0.142
same,glycan array binding signal (z-score),[22],4.66
same,glycan array binding signal (z-score),[23],-0.167
same,glycan array binding signal (z-score),[24],-0.175
same,glycan array binding signal (z-score),[25],0.013
same,glycan array binding signal (z-score),[26],3.96
same,glycan array binding signal (z-score),[27],-0.167
same,glycan array binding signal (z-score),[28],0.13
same,glycan array binding signal (z-score),[29],-0.152
same,glycan array binding signal (z-score),[30],-0.442
same,glycan array binding signal (z-score),[31],-0.148
same,glycan array binding signal (z-score),[32],-0.198
same,glycan array binding signal (z-score),[33],-0.049
same,glycan array binding signal (z-score),[34],-0.142
same,glycan array binding signal (z-score),[35],4.08
same,glycan array binding signal (z-score),[36],8.93
same,glycan array binding signal (z-score),[37],-0.162
same,glycan array binding signal (z-score),[38],2.84
same,glycan array binding signal (z-score),[39],2.78
same,glycan array binding signal (z-score),[40],-0.156
same,glycan array binding signal (z-score),[41],-0.113
